Screens as filed in PubChem.
BL2 CD40 inh: inhibitors of CD40-induced NF-kB signaling, primary screen, BL2 cells, luciferase reporter, single point. CD40L-induced, 4 h. 83,000 tested, 0.94% active. AID 1053188, 2014. inhibition, % at 10 µM;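 active = mean inhibition of at least 50% with a set share of replicates also reaching that level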;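 note: 0% = neutral control wells and 100% = IKK inhibitor VII at 50 µM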
The depositor's hits bear a star; [ ] = remark or other dose. The full list was thinned out, with hits kept by preference.

SMILES	BL2 CD40 inh
O=C(CC1CC1)N1CC(=O)N2[C@H](CO)[C@H](c3ccc(C#Cc4cccc(F)c4)cc3)[C@H]2C1	9.2[25 µM]
CO[C@H]1CN(C)C(=O)c2ccc(NC(=O)Nc3ccccc3)cc2OC[C@H](C)N(C(=O)CC2CC2)C[C@H]1C	-14.5[25 µM]
C[C@@H]1CN(C)C(=O)c2cc(NS(C)(=O)=O)ccc2O[C@H]1CN(C)C	17.8
C[C@@H]1CN([C@@H](C)CO)C(=O)Cc2cc(NC(=O)Cc3cn(C)c4ccccc34)ccc2O[C@@H]1CN(C)C(=O)Nc1ccccc1	-3.5
N#C[C@H]1[C@H](c2ccc(C#Cc3ccccc3F)cc2)[C@H](CO)N1C(=O)C1CC1	62.8*[25 µM]
O=C(C1CCOCC1)N1CC(=O)N2[C@H](CO)[C@H](c3ccc(C#CCc4ccccc4)cc3)[C@@H]2C1	-10.7[25 µM]
C[C@H]1CN([C@@H](C)CO)C(=O)c2cc(NC(=O)Nc3ccc(C(F)(F)F)cc3)ccc2O[C@H]1CN(C)S(=O)(=O)c1ccc(Cl)cc1	12.2
CC(=O)N(C)C[C@@H]1Oc2c(cccc2N(C)C)C(=O)N(C)C[C@H]1C	-10.9
COCC(=O)N1[C@@H](C#N)[C@@H](c2ccc(C#Cc3ccccc3F)cc2)[C@@H]1CO	-13.7[25 µM]
COc1cccc(NC(=O)C[C@@H]2CC[C@H]3[C@@H](COc4ccc(NC(=O)C5CCCC5)cc4C(=O)N3C)O2)c1	-1.0
O=C(C1CCOCC1)N1CC(=O)N2[C@H](C1)[C@H](c1ccc(C#CCc3ccccc3)cc1)[C@@H]2CO	75.0*[25 µM]
CC(C)CCCCCCCCCCCCC(=O)NCC(=O)NC1C(O)C(O)C(Nc2ncnc3nc[nH]c23)OC1C(O)CO (centres undefined)	104.1*
c1cncc(-c2nc(-c3ccc4c(c3)OCCO4)cs2)c1	-59.4
COc1cccc(S(=O)(=O)N(C)C[C@@H]2OCc3ccccc3-c3ccccc3C(=O)N([C@H](C)CO)C[C@@H]2C)c1	-2.3[25 µM]
Cc1ccccc1NC(=O)c1ccc(Cl)c(NC(=O)C2CCCC2)c1	2.1
Cc1ccc(S(=O)(=O)Nc2ccc3c(c2)CC(=O)N([C@@H](C)CO)C[C@H](C)[C@H](CN(C)S(=O)(=O)c2ccccc2)O3)cc1	-3.9[25 µM]
Oc1ccccc1-c1cc(-c2ccc3c(c2)OCCO3)n[nH]1	54.3*
COc1ccc(S(=O)(=O)N(C)C[C@@H]2Oc3ccc(NC(=O)CCN4CCOCC4)cc3CC(=O)N([C@H](C)CO)C[C@H]2C)cc1	4.1[25 µM]
CN1CCN(C(=O)C[C@@H]2CC[C@@H]3[C@H](COC[C@H](O)CN3C(=O)c3ccccc3F)O2)CC1	-7.6[25 µM]
CN1[C@H](CO)[C@H]2c3ccccc3N(C(=O)Nc3cc(F)ccc3F)C[C@H]21	2.7[25 µM]
O=C(Nc1ccc(NC(=O)c2cccs2)cc1)c1ccc2c(c1)OCCO2	3.4
O=C(C[C@@H]1C[C@@H]2c3cc(NC(=O)c4ccc5c(c4)OCO5)ccc3O[C@@H]2[C@H](CO)O1)NCc1ccccn1	-7.4[25 µM]
COc1ccc(-c2ccc3c(c2)[C@H]2[C@H](CCN2C(=O)C2CC2)[C@H](CO)N3C)cc1	-4.7
CC(C)C(=O)NC(c1ccc([N+](=O)[O-])cc1)c1c(O)ccc2ccccc12 (centres undefined)	11.4
C[C@H]1CN([C@@H](C)CO)C(=O)c2c(c3ccccc3n2C)-c2ccccc2CO[C@@H]1CN(C)Cc1cccc(C(F)(F)F)c1	60.6*[25 µM]
SMILES	BL2 CD40 inh
CCCN1C[C@H](C)[C@@H](OC)CN(C)C(=O)c2cc(NC(=O)Nc3cccc(F)c3)ccc2OC[C@H]1C	-19.4[25 µM]
O=C(NC1CCCC1)N[C@H]1C=C[C@H](CC(=O)N2CCOCC2)O[C@H]1CO	-0.5[25 µM]
N#Cc1cccc(-c2ccc3c(c2)[C@@H]2[C@@H](CCN2C(=O)c2ccncc2)[C@@H](CO)N3)c1	-54.8[25 µM]
COc1ccc(NC(=O)Nc2ccc3c(c2)C(=O)N([C@H](C)CO)C[C@@H](C)[C@@H](CN(C)Cc2ccc(C(F)(F)F)cc2)OCCCC[C@@H](C)O3)cc1	5.3
C[C@H](CO)N1C[C@H](C)[C@@H](CN(C)Cc2ccc(O)cc2)OCc2ccccc2-c2c(n(C)c3ccccc23)C1=O	-5.6
O=C(Nc1ccccc1N1CCOCC1)c1cnccn1	13.5
COc1ccc(-c2ccc3n(c2=O)C[C@@H]2[C@@H](CO)[C@H](C(=O)NCC4CC4)[C@H]3N2S(C)(=O)=O)cc1	2.2[25 µM]
O=C1CCCCc2sc(Br)c([N+](=O)[O-])c2N1	100.2*
